The record followed here is publication PMC12136788.

First the molecules themselves.
T1: UNK ZnF1-3 (human, UniProt Q9C0B0 31-174)
T1 sequence: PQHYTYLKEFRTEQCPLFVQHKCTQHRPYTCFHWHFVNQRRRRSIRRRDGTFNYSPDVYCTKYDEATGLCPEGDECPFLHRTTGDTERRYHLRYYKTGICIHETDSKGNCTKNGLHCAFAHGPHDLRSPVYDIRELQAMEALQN

B1: 129217275_129261777_1030_CDS_ENSMUSG00000036155_ENSMUST00000038361|mouse|control|control (ssRNA)
RNA: GGGAGUUCUACAGUCCGACGAUCGUAGCCAUCCAUAGGAGGCAAUACACAUUUUUCCUGAACUCCAUUAAUGAUAUCUGCCACAUUAAUUUUCUCAAGCGACACCAAGCUGGGGACAGCCGUGGUGGAGUUGGUGGAGUUCGCCAACAGAGGAUUGAGCAUCA
B2: 107042093_107043494_1117_CDS_ENSMUSG00000031878_ENSMUST00000034349|mouse|control|control (ssRNA)
RNA: GGGAGUUCUACAGUCCGACGAUCAACAGACUGAAGCAAUUUGGCAACGUGAUUGCCUACAGCAGCAGCAUCUUUCUUUGCUUUCUCUCGGUAAACAUUCUGCAGUUUUAUGUAUUUGUUUGAAUCUGCAAUCAUAUCAGGAAUCAACAGAGGAUUGAGCAUCA
B3: chr7:141441981:141441982:+_ENSG00000106028_ENST00000265304|hu_mus|hu_hu_hu_mus_False|58_58 (ssRNA)
RNA: GGGAGUUCUACAGUCCGACGAUCCUCAUGUCUUACAAACUGACGAAAUACCUGUAACACAGGUCUUCGAAACAUGGCUUCUAUUUUUCUUACAACCUAAUCUUUAGGCUUUUCCUAAAGGAAAGAAAGAAAAGAGAAAAAUGACAACAGAGGAUUGAGCAUCA
B4: chrX:16871948:16871949:-_ENSG00000102054_ENST00000404022|hu_mus|FALSE|FALSE (ssRNA)
RNA: GGGAGUUCUACAGUCCGACGAUCAGUAAAGAUUGCUUUAGCAUCCACAAUUUUGCCUUCCUUUGGUCCUGCAUUUAUAUCCCACAGGCAGACAGUAUGGUCAUCAGAUGCACUCAGGAGAUGCCCACUCAGAUUAGAAUUCCACAACAGAGGAUUGAGCAUCA
B5: chr22:35691198:35691199:+_ENSG00000100281_ENST00000216106|hu_mus|FALSE|FALSE (ssRNA)
RNA: GGGAGUUCUACAGUCCGACGAUCACAGUCCUGUGAGAAGCUUAGCUGUGACAGCAGUCGGGCUAUGGGAAGGAGUUCCCUAGGAUGCCAGCUGGCUACAUGGUCCCCAAAGGUUUACUGUGAUGCUGCCUCGUUCCAUCCAGGCAACAGAGGAUUGAGCAUCA
B6: chr9:14812383:14812384:-_ENSMUSG00000031934_ENSMUST00000164273|mus_mus|mus_mus_mus_hu_True|38_48 (ssRNA)
RNA: GGGAGUUCUACAGUCCGACGAUCAUAGCCCAGGUAGAUACACGCUAACAGUAUAAUGAUGAGUGUCAGCAGGCGGCAGCUAAUGUAUUUCAUGAUUAAAUGACUAGAAUUUUUCUUUGUCUUCAAGUACUGCUCCACAAUUGGCAACAGAGGAUUGAGCAUCA
B7: chr9:14812383:14812384:-_ENSMUSG00000031934_ENSMUST00000164273|mus_mus|mus_mus_mus_hu_True|28_48 (ssRNA)
RNA: B6 RNA with G101U, C103U, A108G, U111C, C114U
B8: chr9:14812383:14812384:-_ENSMUSG00000031934_ENSMUST00000164273|mus_mus|mus_mus_mus_hu_True|48_48 (ssRNA)
RNA: B6 RNA with G101U, C103U
B9: chrX:98862621:98862622:+_ENSMUSG00000034160_ENSMUST00000044475|mus_hu|mus_mus_mus_hu_False|78_78 (ssRNA)
RNA: GGGAGUUCUACAGUCCGACGAUCCUGCAUCUCCUUUAGAGUGUUUCCCAUAUUAGAAUAAGCAUCAGCAAAGGUAGGACUGAUUCGAAUAGCCUCCUUAUAAUGCAUCAGAGCUUCCUGCAGUUUUCCCUGCUGCUGCAGUACCAACAGAGGAUUGAGCAUCA
B10: chr1:6284582:6284583:-_ENSG00000116237_ENST00000343813|hu_hu|motif|central (ssRNA)
RNA: GGGAGUUCUACAGUCCGACGAUCAGCUAGGAAUACCCCUUUGAAUGUGUACUGCUACUUAUAAAAAAUAGGUAUGUAGCGGUGAUUAAAUAGAUGAAGGGCCAAAGCAUCCUAUGAGGAAGUAUUUUUAAAAUUGUAUAGAUGCAACAGAGGAUUGAGCAUCA
B11: chr9:14812383:14812384:-_ENSMUSG00000031934_ENSMUST00000164273|mus_mus|mus_mus_mus_hu_True|68_98 (ssRNA)
RNA: B6 RNA with C42U, U45C, G68C, G72C, U87C, C90G, G101U, C103U
B12: chr1:6284582:6284583:-_ENSG00000116237_ENST00000343813|hu_hu|FALSE|FALSE (ssRNA)
RNA: B10 RNA with G80U, G81A
B13: chr12:1897663:1897664:+_ENSG00000006831_ENST00000357103|hu_mus|motif|central (ssRNA)
RNA: GGGAGUUCUACAGUCCGACGAUCGCUUUGUGAUUUCAGCAACUUAUAGAGGGGAGAGAGGAAAUACUGAAAAAGGCCACGGUUUAAUGAUGAGAGAGUGAAGGUGUACAGGUUCCUAACCAGCCUAGGGCCAAAAAAGGAGACCAACAGAGGAUUGAGCAUCA
B14: chr12:1897663:1897664:+_ENSG00000006831_ENST00000357103|hu_mus|FALSE|FALSE (ssRNA)
RNA: B13 RNA with G80U, G81A
B15: chr2:217001844:217001845:+_ENSG00000079246_ENST00000392132|hu_hu|hu_hu_hu_mus_False|98_108 (ssRNA)
RNA: GGGAGUUCUACAGUCCGACGAUCACCGACUUGAGGAUUAGCUCUUUUGUCAUAAGCAUAUCGGACGAUGGCGACCAUGUUUAACUCAUCCAAAGCAUGAACGAGAGAGGAAAGGGCAACAGCUGCCGCCUCAUCAUCCUUUGCCAACAGAGGAUUGAGCAUCA
B16: chrX:132781199:132781200:+_ENSMUSG00000042712_ENSMUST00000048687|mus_hu|FALSE|FALSE (ssRNA)
RNA: GGGAGUUCUACAGUCCGACGAUCUGCUAAUAAAAAGCAAGCUAUAUGGUAUUGUUAAUAUCAGAUAAAAAUCAAGGUAAACUACAUUAAAUAGGGGUAAGGAUGGUUUCGAUUAACCUUCCAACGCAUCACUAUAAGUUUGUUCAACAGAGGAUUGAGCAUCA
B17: chr15:90999404:90999405:+_ENSG00000140575_ENST00000268182|hu_hu|FALSE|FALSE (ssRNA)
RNA: GGGAGUUCUACAGUCCGACGAUCCUGCAGAGUCUUUUGGGCAUCACCUUCAUCCAGGGCUUCAUUAAUUAAACCAAUGGCUAAAAUCCUCUCAUGUUCCUCUUGCACCACCAGGUUCACAUGGUCCACGCAAGCUUGGAUAUCCAACAGAGGAUUGAGCAUCA
B18: chrX:132781199:132781200:+_ENSMUSG00000042712_ENSMUST00000048687|mus_hu|motif|central (ssRNA)
RNA: B16 RNA with U82G, A83G
B19: 31404426_31405736_1086_CDS_ENSG00000196792_ENST00000355683|human|control|control (ssRNA)
RNA: GGGAGUUCUACAGUCCGACGAUCAGUCACUAAAAAAUCAAAUUCUUUCAGUGCUUCCUCAGUAUCAGGAUCGUCAGUUAGGUCAGCAGCUAAACCUUCAUUACCUAUUUUAUGUUUAUUCAUCCGAUGUUUGUCUUUUCCUUCCAACAGAGGAUUGAGCAUCA
B20: 126502921_126503041_1455_ncRNA_ENSMUSG00000006728_ENSMUST00000140254|mouse|control|control (ssRNA)
RNA: GGGAGUUCUACAGUCCGACGAUCUGGUCGGCUUCAGAGUUUCCACAGAAGAGAGGCCUAAGGCAGAAAAAGACUCAAAGUAUGUGUUAUAUCAAAAAUAGGGGAGUGGGGGCUGGAGAGACGGCUCAGCAGAUAAGACUGCUCCAACAGAGGAUUGAGCAUCA
B21: chr7:34932688:34932689:-_ENSMUSG00000052997_ENSMUST00000102746|mus_mus|FALSE|FALSE (ssRNA)
RNA: GGGAGUUCUACAGUCCGACGAUCCAAGAGCUUCUUUCUUGGGUUUGGCUGCUUAUUCAAAAAAAUAGUUCUACACUGGUCUAUUUUUCCAGAUAAAAUCUUUAAUCCUUCCAACACUAUCAAGCCGGCGAUCACUGCAUUAGUCAACAGAGGAUUGAGCAUCA
B22: 63494515_63562186_783_3pUTR_ENSMUSG00000025964_ENSMUST00000114107|mouse|control|control (ssRNA)
RNA: GGGAGUUCUACAGUCCGACGAUCUAGUGGAUCUCCACGUAGUCAGAAGAUAGCAAACCAUUGUUCAGUGUGAGGUCAAGAAUGAACUUGGAGCCGAAAGCUUCGAUCUGGAAGCUUGCCUGGGCCAGAUGCACAGCCUUAUUGCAACAGAGGAUUGAGCAUCA

Positions count from the first letter of the chain named. Over roughly 24,000 sequences, “enrichment r” has its median near 0.99; the highest 2% begin near 3.7. The list comes from a sample in which the highest values are over-represented; it also holds similar and randomly drawn sequences.

In the experiment the target is T1, UNK ZnF1-3. Briefly: nsRBNS (natural sequence RNA bind-n-seq); RBNS binding buffer (assumed for nsRBNS): 25 mM Tris pH 7.5, 150 mM KCl, 3 mM MgCl2, 0.01% Triton X-100, 500 ug/ml BSA, 20 U/ml SUPERase-In, 4 C; UNK is unkempt and MSI1 is Musashi-1; names of the RNAs are library labels; protein concentration not given here; high values mean tight binding.
In turn, B1 registered a binding signal of 1.11 enrichment R. B2 came in with a binding signal of 1.02 enrichment R.

The molecule B3 returned a binding signal of 0.678 enrichment R.

With B4, the binding signal turned out to be 1.03 enrichment R.

On to B5, for which the binding signal came to 1.01 enrichment R. B6 gave a binding signal of 1.52 enrichment R. For the molecule B7, the binding signal is 3.67 enrichment R.

B8 displayed a binding signal of 3.85 enrichment R. B9 returned a binding signal of 1.09 enrichment R. B10 gave a binding signal of 6.98 enrichment R. Turning to B11, the binding signal was 1.27 enrichment R.

B12 showed a binding signal of 6.19 enrichment R.

B13: the binding signal amounted to 3.48 enrichment R. For the molecule B14, the binding signal is 3.52 enrichment R. Molecule B15 came in with a binding signal of 2.19 enrichment R. The result for B16 reads 5.13 enrichment R; that for B17, 1.38 enrichment R.

On to B18, for which the binding signal came out at 5.74 enrichment R. The result for B19 reads 0.927 enrichment R; that for B20, 3.33 enrichment R. The molecule B21 displayed a binding signal of 1.12 enrichment R. B22: the binding signal was 1.25 enrichment R.
